Source: PubChem BioAssay AID1159580 (chemical genetic matrix, 2015)
The whole screen tested about 5,500 compounds, of which about 2,000 (36%) were called active. About 18% were inconclusive and are not listed. No stated cut-off is given here; in the data, active means normalized growth mostly below about 0.91 (no sharp cut-off); inconclusive means no clear call, values can overlap the other calls; inactive means mostly above about 0.92. Some of the results follow.

Assay: chemical genetic growth profiling, strain panel (AID 1159580);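 further: tested at 20 µM; growth read once vehicle control cultures reached saturation at 30 °C; 1 = growth at the plate median or of vehicle wells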
Settings: S. cerevisiae deletion strains, growth OD

Measured: normalized growth

CCOC(=O)c1ncn2c1CN(C)C(=O)c1cc(F)ccc1-2
inactive: locus YAL013W, strain DEP1, stronger effect = lower value 0.994 | locus YAL021C, strain ccr4, stronger effect = lower value 1.01 | locus YAL026C, strain drs2, stronger effect = lower value 1.02 | locus YAL030W, strain snc1, stronger effect = lower value 1.02 | locus YAL040C, strain CLN3, stronger effect = lower value 1 | locus YBL061C, strain skt5, stronger effect = lower value 1.01 | locus YBR009C, strain hhf1, stronger effect = lower value 1.03 | locus YBR023C, strain chs3, stronger effect = lower value 1.02 | locus YBR171W, strain sec66, stronger effect = lower value 1.02 | locus YBR231C, strain swc5, stronger effect = lower value 1.02 | locus YBR279W, strain paf1, stronger effect = lower value 1.01 | locus YCL011C, strain gbp2, stronger effect = lower value 1.01 | locus YCL016C, strain dcc1, stronger effect = lower value 1.02 | locus YCL061C, strain MRC1 (second series), stronger effect = lower value 1 | locus YCL061C, strain MRC1, stronger effect = lower value 1.02 | locus YCL069W, strain vba3, stronger effect = lower value 1.01 | locus YCR088W, strain abp1, stronger effect = lower value 1.02 | locus YDL005C, strain med2, stronger effect = lower value 1.02 | locus YDL040C, strain nat1, stronger effect = lower value 1.02 | locus YDR001C, strain nth1, stronger effect = lower value 1.02 | locus YDR069C, strain doa4, stronger effect = lower value 1.03 | locus YDR137W, strain rgp1, stronger effect = lower value 1 | locus YDR150W, strain NUM1, stronger effect = lower value 1.01 | locus YDR159W, strain sac3, stronger effect = lower value 1.03 | locus YDR195W, strain ref2 1.02 | locus YDR297W, strain sur2, stronger effect = lower value 1.01 | locus YDR334W, strain swr1, stronger effect = lower value 1.02 | locus YDR335W, strain msn5, stronger effect = lower value 1.02 | locus YDR363W, strain ESC2, stronger effect = lower value 0.997 | locus YDR392W, strain spt3, stronger effect = lower value 0.994 | locus YEL003W, strain gim4, stronger effect = lower value 1.02 | locus YEL037C, strain rad23, stronger effect = lower value 1.01 | locus YEL061C, strain CIN8 (second series), stronger effect = lower value 1.02 | locus YER002W, strain NOP16, stronger effect = lower value 0.993 | locus YER015W, strain faa2, stronger effect = lower value 1.01 | locus YER016W, strain bim1, stronger effect = lower value 1.01 | locus YER111C, strain swi4, stronger effect = lower value 1.01 | locus YER155C, strain BEM2 (second series), stronger effect = lower value 1.01 | locus YFR010W, strain ubp6, stronger effect = lower value 1.02 | locus YGL167C, strain pmr1, stronger effect = lower value 1.03 | locus YGL173C, strain kem1, stronger effect = lower value 1.02 | locus YGL227W, strain vid30, stronger effect = lower value 1.02 | locus YGL240W, strain doc1, stronger effect = lower value 1.04 | locus YGL253W, strain hxk2, stronger effect = lower value 1.02 | locus YGR078C, strain PAC10, stronger effect = lower value 1.01 | locus YHR013C, strain ard1, stronger effect = lower value 1.03 | locus YHR027C, strain rpn1, stronger effect = lower value 1.01 | locus YHR030C, strain SLT2, stronger effect = lower value 0.986 | locus YHR079C, strain IRE1, stronger effect = lower value 0.997 | locus YHR142W, strain chs7, stronger effect = lower value 0.972 | locus YJL092W, strain hpr5, stronger effect = lower value 1.02 | locus YJL095W, strain BCK1 (second series), stronger effect = lower value 1.02 | locus YJL095W, strain BCK1, stronger effect = lower value 0.997 | locus YJL115W, strain asf1, stronger effect = lower value 1.02 | locus YJL129C, strain trk1, stronger effect = lower value 1.01 | locus YJL154C, strain vps35, stronger effect = lower value 1.02 | locus YJL164C, strain tpk1, stronger effect = lower value 1.02 | locus YJL166W, strain qcr8, stronger effect = lower value 1.03 | locus YJL187C, strain SWE1, stronger effect = lower value 1.02 | locus YJR066W, strain TOR1, stronger effect = lower value 0.93 | locus YJR075W, strain HOC1, stronger effect = lower value 1 | locus YKL160W, strain elf1, stronger effect = lower value 1.01 | locus YKR026C, strain gcn3, stronger effect = lower value 1.01 | locus YKR091W, strain srl3, stronger effect = lower value 1.01 | locus YLL001W, strain dnm1, stronger effect = lower value 1.01 | locus YLL026W, stronger effect = lower value 1.02 | locus YLL041C, strain sdh2, stronger effect = lower value 1.02 | locus YLR027C, strain aat2, stronger effect = lower value 1.02 | locus YLR113W, strain HOG1, stronger effect = lower value 1.01 | locus YLR221C, strain rsa3, stronger effect = lower value 1.02 | locus YLR258W, strain gsy2, stronger effect = lower value 1.02 | locus YLR262C, strain YPT6 (second series), stronger effect = lower value 1.02 | locus YLR320W, strain mms22, stronger effect = lower value 1.03 | locus YLR342W, strain FKS1, stronger effect = lower value 1.02 | locus YLR357W, strain rsc2, stronger effect = lower value 1.03 | locus YLR370C, strain arc18, stronger effect = lower value 1.02 | locus YLR384C, strain iki3, stronger effect = lower value 1.02 | locus YML120C, strain ndi1, stronger effect = lower value 1 | locus YMR058W, strain fet3, stronger effect = lower value 1.02 | locus YMR125W, strain sto1, stronger effect = lower value 1.03 | locus YMR129W, stronger effect = lower value 1.01 | locus YMR205C, strain PFK2, stronger effect = lower value 1.03 | locus YMR231W, strain pep5, stronger effect = lower value 1.01 | locus YMR307W, strain GAS1, stronger effect = lower value 0.985 | locus YNL071W, strain lat1, stronger effect = lower value 1.01 | locus YNL175C, strain NOP13, stronger effect = lower value 0.999 | locus YNL183C, strain NPR1, stronger effect = lower value 0.938 | locus YNL197C, strain WHI3, stronger effect = lower value 0.999 | locus YNL209W, strain ssb2, stronger effect = lower value 1.02 | locus YNL224C, strain SQS1, stronger effect = lower value 1 | locus YNL248C, strain rpa49, stronger effect = lower value 0.992 | locus YNL322C, strain KRE1 (second series), stronger effect = lower value 1.01 | locus YNR049C, strain mso1, stronger effect = lower value 1.02 | locus YOR001W, strain rrp6, stronger effect = lower value 1.01 | locus YOR070C, strain gyp1, stronger effect = lower value 1.02 | locus YOR080W, strain dia2, stronger effect = lower value 1.02 | locus YOR083W, strain WHI5 (second series), stronger effect = lower value 1.03 | locus YOR083W, strain WHI5, stronger effect = lower value 0.997 | locus YOR106W, strain vam3, stronger effect = lower value 1.01 | locus YOR231W, strain MKK1, stronger effect = lower value 0.983 | locus YOR265W, strain rbl2, stronger effect = lower value 1.02 | locus YOR270C, strain vph1, stronger effect = lower value 1.02 | locus YOR290C, strain snf2, stronger effect = lower value 1.01 | locus YPL051W, strain arl3, stronger effect = lower value 1.01 | locus YPL055C, strain LGE1, stronger effect = lower value 1.01 | locus YPL078C, strain atp4, stronger effect = lower value 1 | locus YPL106C, strain sse1, stronger effect = lower value 1.04 | locus YPL240C, strain hsp82, stronger effect = lower value 1 | locus YPL256C, strain CLN2, stronger effect = lower value 0.973
